Calcium response (% of ionomycin) data for 68 compounds are collected here from PubChem BioAssay AID652231 (Johns Hopkins Ion Channel Center, 2013).

Each structure is given as a SMILES string. In all, about 2,300 compounds went through this assay and about 55 (2%) were called active.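 How the source made its calls: active means duplicate-averaged calcium signal over 20% of the ionomycin maximum, relative to buffer baseline; inactive means the rest.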 What follows is part of a selection rich in actives, with near analogues and random picks from the rest.

The experiment can be described thus: calcium mobilization in TMEM16A/YFP HEK293 cells, confirmation, counter-screen for TMEM16A inhibitor project (AID 652231).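 On Calcium response (% of ionomycin): each well's signal is peak minus trough fluorescence divided by its pre-addition baseline; 0% = buffer wells and 100% = ionomycin wells.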 Conditions: TMEM16A/YFP HEK293, Fluo4 calcium mobilization, at 10 µM; active compounds read high. For orientation: Calcium assays in cells follow changes in intracellular calcium, usually with a dye or a luminescent sensor.
With `COc1ccc(OCC(=O)NCCc2ccc(S(N)(=O)=O)cc2)cc1`, the calcium response (% of ionomycin) result was “inactive”.

For the compound `Cc1ccc2c(c1)N(S(=O)(=O)c1cc(-c3cc(C)no3)ccc1C)CCO2`, the calcium response (% of ionomycin) result was “inactive”.

On to `O=C(CNCCC1=CCCCC1)Nc1ccccc1N1CCCCCC1`, for which the calcium response (% of ionomycin) entry was “inactive”.

`Cc1nc2c(C(=O)NCc3ccc4c(c3)OCO4)c[nH]n2c(=O)c1Cc1ccccc1F`: the calcium response (% of ionomycin) result is “inactive”.

As for `O=C(COc1ccccc1)NCc1ccc2c(c1)OCO2`, the calcium response (% of ionomycin) entry was “inactive”.

`c1ccc(-c2nnc(SCc3nc4ccccc4[nH]3)o2)cc1`: the calcium response (% of ionomycin) result is “inactive”.

Take `Cn1c(CN2CCOCC2)nc2cc(NC(=O)c3ccc(Cl)cc3)ccc21`: the calcium response (% of ionomycin) result was “inactive”.

As to `CCC(=O)Nc1ccc2nc(C)n(Cc3ccccc3Cl)c(=O)c2c1`, the calcium response (% of ionomycin) entry was “inactive”.

As for `Cc1cc(C)cc(NS(=O)(=O)c2ccc(Oc3ncc(C(F)(F)F)cc3Cl)cc2)c1`, the calcium response (% of ionomycin) result is “inactive”.

On to `O=c1cc(C(F)(F)F)[nH]c(=O)n1C1CCCCC1`, for which the calcium response (% of ionomycin) entry is “inactive”.

Regarding `COc1ccc(S(=O)(=O)NCCCCOc2ccc(Cl)cc2)cc1`, the calcium response (% of ionomycin) entry is “inactive”.

On to `Cc1ccc(N)cc1-n1c(C)ccc1C`, for which the calcium response (% of ionomycin) entry was “inactive”.

On to `Cc1ccc(C(=O)O)cc1-c1ccc(/C=C2\SC(=O)N(CC(=O)Nc3ccc4c(c3)OCO4)C2=O)o1`, for which the calcium response (% of ionomycin) result is “inactive”.

For `CCOC(=O)c1cccc(NC(=O)CCn2nnc3ccccc32)c1`, the calcium response (% of ionomycin) result is “inactive”.

In the case of `CCCc1cc(=S)n2c([nH]c3ccccc32)c1C#N`, the calcium response (% of ionomycin) entry was “inactive”.

As for `N#CC1=C(SCc2ccccc2)NC(=O)C(C#N)C12CCCC2` (stereo not drawn), the calcium response (% of ionomycin) result was “inactive”.

On to `Cc1ccc(-n2ncc3c(N4CCN(c5ccc(F)cc5)CC4)ncnc32)c(C)c1`, for which the calcium response (% of ionomycin) entry is “inactive”.

As to `Fc1ccc2[nH]c3c(N4CCSCC4)ncnc3c2c1`, the calcium response (% of ionomycin) entry is “inactive”.

On to `O=C(NCCc1ccc2c(c1)OCCO2)c1cc2ccccc2o1`, for which the calcium response (% of ionomycin) result was “inactive”.

Turning to `O=C(CN1CCN(C(=S)NC2CCCC2)CC1)Nc1ccc(Oc2ccccc2)cc1`, the calcium response (% of ionomycin) entry is “inactive”.

With `O=C(N/N=C/c1cc(Cl)cc([N+](=O)[O-])c1O)C(O)(c1ccccc1)c1ccccc1`, the calcium response (% of ionomycin) entry was “inactive”.

As for `COc1ccc(CCC(=O)c2ccc(OC)cc2)cc1`, the calcium response (% of ionomycin) entry is “inactive”.

Consider `CCCCCc1ccc(-c2ccc(C(=O)O)cc2)nc1`, for which the calcium response (% of ionomycin) entry is “inactive”.

Turning to `O=C(Nc1nc(-c2ccc3c(c2)OCO3)cs1)c1ccncc1`, the calcium response (% of ionomycin) result was “inactive”.

With `CSc1nnc2c(n1)OC(c1ccsc1)N(C(C)=O)c1ccccc1-2` (stereo not drawn), the calcium response (% of ionomycin) entry is “inactive”.

`COC(=O)c1ccc(COC(=O)c2c(C)nn(Cc3ccccc3Cl)c2Cl)o1`: the calcium response (% of ionomycin) entry is “inactive”.

Regarding `Cc1nc(CNS(=O)(=O)c2ccc(Oc3ccccc3)cc2)cs1`, the calcium response (% of ionomycin) result was “inactive”.

Turning to `CCOC(=O)C1CCN(c2ncnc3c2oc2ccc(Br)cc23)CC1`, the calcium response (% of ionomycin) result is “inactive”.

Consider `C=C(C)Cn1c(C)cc(C)c(S(=O)(=O)c2ccccc2C)c1=O`, for which the calcium response (% of ionomycin) entry is “inactive”.

As for `Cn1c(CCN2CCCCCC2)nc2cc(NC(=O)Nc3ccccc3)ccc21`, the calcium response (% of ionomycin) entry is “inactive”.

As for `CCOC(=O)N1CCN(C(=O)c2ccc3c(c2)N(Cc2ccc(C)cc2)CCS3)CC1`, the calcium response (% of ionomycin) entry was “inactive”.

Consider `CCOC(=O)N1CC=C2C(C#N)=C(N)C(C#N)(C#N)[C@H](c3cccs3)[C@H]2C1`, for which the calcium response (% of ionomycin) result is “inactive”.

Take `S=C(NCC1CCCO1)N1CCN(c2ccc(Cl)c(Cl)c2)CC1` (stereo not drawn): the calcium response (% of ionomycin) result was “inactive”.

In the case of `CCCOc1ccc(Cc2c(Cl)nc(SC)nc2NC)cc1`, the calcium response (% of ionomycin) entry is “inactive”.

As for `Cc1ccc(C)c(N2CCN(S(=O)(=O)c3ccc4c(c3)oc(=O)n4C)CC2)c1`, the calcium response (% of ionomycin) result is “inactive”.

With `Cc1ccccc1-n1nnnc1SCCCC(=O)c1ccc(F)cc1`, the calcium response (% of ionomycin) entry was “inactive”.

As to `Cc1ccc(NC(=O)CN(C)CC(=O)Nc2cccc(F)c2)cc1[N+](=O)[O-]`, the calcium response (% of ionomycin) entry was “inactive”.

As to `C=CCSc1nsc(NC(=O)Nc2cccc(C(C)=O)c2)n1`, the calcium response (% of ionomycin) entry is “inactive”.

For `COc1ccc(-n2c(C)cc(C(=O)CSc3nnc(-c4cccs4)o3)c2C)cc1`, the calcium response (% of ionomycin) result was “inactive”.

For the compound `Cc1ccc2c(c1)N(CC(=O)N1CCCc3ccccc31)C(=O)C(C)O2` (stereo not drawn), the calcium response (% of ionomycin) entry is “inactive”.

Regarding `O=S1(=O)CCN(Cc2ccccc2Cl)CC1`, the calcium response (% of ionomycin) entry was “inactive”.

For `Cc1nc2ccccc2cc1OCc1ccc(F)cc1`, the calcium response (% of ionomycin) result was “inactive”.

As to `Cc1ccc(-c2csc(-c3c[nH]c4ccccc34)n2)cc1`, the calcium response (% of ionomycin) entry was “inactive”.

As to `CCc1cc2c(N3CCN(c4nnc(CC)s4)CC3)ncnc2s1`, the calcium response (% of ionomycin) result is “inactive”.

For the compound `COc1ccc(CNc2nnnn2C)cc1`, the calcium response (% of ionomycin) result is “inactive”.

Turning to `CC(C)(C)C(=O)/C(C#N)=C/c1ccc(O)cc1`, the calcium response (% of ionomycin) result was “inactive”.

Take `Cc1cccc(N=Nc2c(O)[nH]c3ccc(F)cc23)c1`: the calcium response (% of ionomycin) entry was “inactive”.

In the case of `Cc1ccc(-n2[nH]c(C)c(/C=N/N3C(=O)c4cccc5cccc(c45)C3=O)c2=O)cc1`, the calcium response (% of ionomycin) is 43.5% (active).

`CCCCn1ccnc1C(=O)c1cccc(S(=O)(=O)N2c3ccccc3CC2C)c1` (stereo not drawn): the calcium response (% of ionomycin) entry was “inactive”.

On to `CC1CCN(C(=O)c2ccc(CSc3ccc(Cl)cc3)cc2)CC1`, for which the calcium response (% of ionomycin) entry was “inactive”.

For `COc1cc(CC(=O)Nc2nc(-c3ccc(F)c(F)c3)cs2)cc(OC)c1OC`, the calcium response (% of ionomycin) entry was “inactive”.

For `O=C1c2ccccc2C(Nc2ccc3c(c2)OCCO3)N1Cc1ccco1` (stereo not drawn), the calcium response (% of ionomycin) entry was “inactive”.

In the case of `COc1ccc(-c2nc(CCNC(=O)c3ccc(Br)o3)cs2)cc1`, the calcium response (% of ionomycin) result is “inactive”.

As for `COc1cccc(CNS(=O)(=O)c2ccc3c(c2)CC(C)N3C(=O)C2CCC2)c1` (stereo not drawn), the calcium response (% of ionomycin) result is “inactive”.

Turning to `Cc1cc(C=O)c(C)n1-c1ccc(NC2CCCCC2)c([N+](=O)[O-])c1`, the calcium response (% of ionomycin) result was “inactive”.

As for `O=C(NC(=S)Nc1ccccc1C(=O)O)c1ccc(-c2ccc(Br)cc2)o1`, the calcium response (% of ionomycin) was 29% (active).

As to `CC1=NN(c2cccc(Cl)c2)C(=O)C12CC(C)=C(C)CS2` (stereo not drawn), the calcium response (% of ionomycin) result was “inactive”.

Turning to `C=CCn1c(SCC(=O)Nc2nc3ccccc3s2)nnc1-c1ccccc1O`, the calcium response (% of ionomycin) result is “inactive”.

For the compound `CCn1nccc1C(=O)Nc1ccc(S(=O)(=O)NC23CC4CC(CC(C4)C2)C3)cc1`, the calcium response (% of ionomycin) entry is “inactive”.

As for `COc1ccc(Cl)cc1NC(=O)CCS(=O)(=O)c1cc2c(cc1C)NC(=O)CO2`, the calcium response (% of ionomycin) result is “inactive”.

For `CC(=O)c1c(C)[nH]c(C(=O)COC(=O)c2cccc(S(=O)(=O)N(C)c3ccccc3)c2)c1C`, the calcium response (% of ionomycin) result is “inactive”.

On to `N#Cc1nc(N)nc(N(c2ccccc2)c2ccccc2)n1`, for which the calcium response (% of ionomycin) entry is “inactive”.

Turning to `Cc1noc(C)c1COC(=O)c1cc2ccccc2cc1O`, the calcium response (% of ionomycin) result is “inactive”.

Consider `CN(c1cccc(NC(=O)c2ccc(CN3CCc4ccccc4C3)cc2)c1)S(C)(=O)=O`, for which the calcium response (% of ionomycin) entry was “inactive”.

Consider `COc1ccc(NC(=O)C2=CC(c3ccc(OC)c(OC)c3)=NS(=O)(=O)N2C)cc1`, for which the calcium response (% of ionomycin) result was “inactive”.

In the case of `Cc1ccc(N2C(=O)S/C(=C/c3cn(C)c4ccccc34)C2=O)cc1`, the calcium response (% of ionomycin) result is “inactive”.

Take `CSc1cccc(NC(=S)N(C(C)C)C(C)c2ccccn2)c1` (stereo not drawn): the calcium response (% of ionomycin) result is “inactive”.

Take `COC(=O)c1ccc(NC(=O)c2ccccc2NS(=O)(=O)c2ccccc2)cc1`: the calcium response (% of ionomycin) entry was “inactive”.
